The source of these data is PubChem BioAssay.

The nature of experiment [1]: binders of probe aFSTL3 on microarray, primary screen, stem cell growth factor project, biochemical, small-molecule microarray, fluorescence 635/667 (AID 1064).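 Note: measures binding of the biotinylated anti-FSTL3 antibody to printed compounds.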 The settings on record: higher = more signal.
Experiment [2] is described as follows: binders from COS7 lysate, DM2A8 probe, primary screen, torsin A project, cell lysate, small-molecule microarray, fluorescence 635/667 (AID 1065). The settings on record: higher = more signal, COS7 lysate expressing mutant human TOR1A.
A short description of experiment [3]: binders of probe aFGF2 on microarray, primary screen, stem cell growth factor project, biochemical, small-molecule microarray, fluorescence 635/667 (AID 1067).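 Note: measures binding of biotinylated aFGF2 protein to printed compounds on slides; z-score merges feature fluorescence and signal-to-noise across triplicate slides.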 The settings on record: higher = more signal.
Experiment [4] in a line: binders of probe aFGF10 on microarray, primary screen, stem cell growth factor project, biochemical, small-molecule microarray, fluorescence 635/667 (AID 1071).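 Note: score merges 667 nm spot intensity and signal to noise from triplicate slides.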 The settings on record: higher = more signal.
For experiment [5], the target named is Neurogenic locus notch homolog protein 2 (Homo sapiens) (UniProt Q04721). Put plainly: Notch2 binders on small-molecule microarrays, primary screen, biochemical, small-molecule microarray, 635 nm fluorescence, stem cell growth factors (AID 1073). The settings on record: Notch2 binding, higher = more signal.
In experiment [6] the target is Pro-neuregulin-1, membrane-bound isoform (Homo sapiens) (UniProt Q02297). Put plainly: NRG1 binders on small-molecule microarrays, primary screen, psychiatric disease protein project, biochemical, small-molecule microarray, fluorescence 635/667 (AID 1075).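 Note: score combines 667 nm spot fluorescence with signal to noise.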 The settings on record: NRG1 binding, 635 nm fluorescence, higher = more signal.
Sequence of Pro-neuregulin-1, membrane-bound isoform (Homo sapiens) (Q02297 whole entry, looked up, the tested form may be a part, canonical isoform): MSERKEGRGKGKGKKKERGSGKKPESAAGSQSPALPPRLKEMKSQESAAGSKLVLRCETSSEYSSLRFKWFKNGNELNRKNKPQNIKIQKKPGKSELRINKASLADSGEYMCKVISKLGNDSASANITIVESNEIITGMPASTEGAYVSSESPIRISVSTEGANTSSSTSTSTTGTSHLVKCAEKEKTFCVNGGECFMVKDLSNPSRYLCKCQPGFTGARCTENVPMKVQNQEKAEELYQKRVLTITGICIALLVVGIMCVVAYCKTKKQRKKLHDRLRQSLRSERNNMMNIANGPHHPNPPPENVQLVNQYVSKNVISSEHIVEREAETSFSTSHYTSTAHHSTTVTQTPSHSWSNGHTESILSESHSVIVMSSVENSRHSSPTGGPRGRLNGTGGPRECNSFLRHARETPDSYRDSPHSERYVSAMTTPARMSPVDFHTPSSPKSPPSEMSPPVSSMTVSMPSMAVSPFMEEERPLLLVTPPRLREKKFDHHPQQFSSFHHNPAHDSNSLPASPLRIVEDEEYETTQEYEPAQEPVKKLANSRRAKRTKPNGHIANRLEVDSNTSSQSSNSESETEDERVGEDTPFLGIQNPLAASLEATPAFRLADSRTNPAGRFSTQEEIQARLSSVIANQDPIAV
Experiment [7] relates to Neuregulin-1 EGF-like domain. Briefly: binders of neuregulin-1 EGF-like domain, primary screen, biochemical, small-molecule microarray, 635 nm fluorescence (AID 1081).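 Note: binding of the protein to compounds printed on small-molecule microarray slides.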 The settings on record: small-molecule microarray binding, higher = more signal.
Experiment [8] can be described thus: FRG1 promoter luciferase signal modulators, primary screen, FRG1 inhibition for FSHD, cell-based, C2C12 myotubes, firefly/Renilla luciferase, luminescence (AID 1084). The settings on record: higher = more signal, called active from +8 up or from −8 down.
Experiment [9] can be described thus: binders of probe aFST on microarray, primary screen, stem cell growth factor project, biochemical, small-molecule microarray, fluorescence 635/667 (AID 1086).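 Note: score merges 667 nm fluorescence with signal-to-noise of each printed compound spot.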 The settings on record: higher = more signal.
The nature of experiment [10]: binders of probe aHhip on microarray, primary screen, stem cell growth factor project, biochemical, small-molecule microarray, fluorescence 635/667 (AID 1087).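 Note: score merges spot fluorescence at 667nm with spot signal to noise ratio.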 The settings on record: higher = more signal.
For experiment [11], the system named is PRMT1 (protein arginine N-methyltransferase 1). Put plainly: PRMT1 binders on small-molecule microarrays, primary screen, biochemical, small-molecule microarray, 635 nm fluorescence (AID 1088).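 Note: binding of Prmt1 protein to compounds spotted on small-molecule microarray slides.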 The settings on record: small-molecule microarray binding, higher = more signal.
Experiment [12] is described as follows: yeast growth modulation, basal conditions, primary screen, YJM789 clinical isolate, OD600, 24 h (AID 1089).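 Note: growth of clinical yeast isolate S. cerevisiae YJM 789 seeded 1000 cells per well; test concentration not given here.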 The settings on record: S. cerevisiae YJM789 growth, higher = more signal, called active from +8 up or from −8 down.
Experiment [13] is described as follows: fission yeast growth modulation, primary screen, strain 972, OD600, 24 h, no modulator (AID 1090).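 Note: basal condition with compound alone and no growth modifier present; test concentration not given here.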 The settings on record: S. pombe 972 growth, higher = more signal, called active from +8 up or from −8 down.
The nature of experiment [14]: S. cerevisiae growth modulation with rapamycin, primary screen, strain BY4716, OD600, 96 h (AID 1091). Note: test concentration not given here. The settings on record: higher = more signal, called active from +8 up or from −8 down.
Experiment [15] concerns the target Torsin-1A-interacting protein 2 (Homo sapiens) (UniProt Q8NFQ8). Put plainly: LULL1 binders on small-molecule microarray, primary screen, cell lysate, human LULL1 lysate, 635/667 nm fluorescence (AID 1092).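 Note: score merges per-feature 667 nm fluorescence with signal-to-noise.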 The settings on record: hLULL1 lysate binding, 635 nm fluorescence, higher = more signal.
Experiment [16] is described as follows: E. coli growth modulation, two-sided OD650, primary screen, E. coli filamentation project, strain DRC41, 24 h (AID 1093).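 Note: MC1000 strain lacking acrAB efflux and sulA so SOS filamentation is blocked; test concentration not given here.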 The settings on record: OD650, 24 h, higher = more signal, called active from +8 up or from −8 down.
Experiment [17] is described as follows: small-molecule microarray binders of probe aLefty2, primary screen, biochemical, biotinylated probe, 635/667 nm fluorescence (AID 1094).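 Note: score merges spot fluorescence near 667 nm with spot signal-to-noise ratio.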 The settings on record: higher = more signal.
Experiment [18] deals with Noggin (protein binding on small-molecule microarray). Put plainly: Noggin binders on small-molecule microarray, primary screen, biochemical, 635/667 nm fluorescence (AID 1095).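 Note: score merges 667 nm feature fluorescence with signal to noise over triplicate slides.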 The settings on record: 635 nm fluorescence, higher = more signal.
In experiment [19] the target is Neurogenic locus notch homolog protein 3 (Homo sapiens) (UniProt Q9UM47). Briefly: NOTCH3 binders on small-molecule microarray, primary screen, biochemical, 635/667 nm fluorescence (AID 1096). The settings on record: NOTCH3 binding, 635 nm fluorescence, higher = more signal.
Sequence of Neurogenic locus notch homolog protein 3 (Homo sapiens) (Q9UM47 whole entry, looked up): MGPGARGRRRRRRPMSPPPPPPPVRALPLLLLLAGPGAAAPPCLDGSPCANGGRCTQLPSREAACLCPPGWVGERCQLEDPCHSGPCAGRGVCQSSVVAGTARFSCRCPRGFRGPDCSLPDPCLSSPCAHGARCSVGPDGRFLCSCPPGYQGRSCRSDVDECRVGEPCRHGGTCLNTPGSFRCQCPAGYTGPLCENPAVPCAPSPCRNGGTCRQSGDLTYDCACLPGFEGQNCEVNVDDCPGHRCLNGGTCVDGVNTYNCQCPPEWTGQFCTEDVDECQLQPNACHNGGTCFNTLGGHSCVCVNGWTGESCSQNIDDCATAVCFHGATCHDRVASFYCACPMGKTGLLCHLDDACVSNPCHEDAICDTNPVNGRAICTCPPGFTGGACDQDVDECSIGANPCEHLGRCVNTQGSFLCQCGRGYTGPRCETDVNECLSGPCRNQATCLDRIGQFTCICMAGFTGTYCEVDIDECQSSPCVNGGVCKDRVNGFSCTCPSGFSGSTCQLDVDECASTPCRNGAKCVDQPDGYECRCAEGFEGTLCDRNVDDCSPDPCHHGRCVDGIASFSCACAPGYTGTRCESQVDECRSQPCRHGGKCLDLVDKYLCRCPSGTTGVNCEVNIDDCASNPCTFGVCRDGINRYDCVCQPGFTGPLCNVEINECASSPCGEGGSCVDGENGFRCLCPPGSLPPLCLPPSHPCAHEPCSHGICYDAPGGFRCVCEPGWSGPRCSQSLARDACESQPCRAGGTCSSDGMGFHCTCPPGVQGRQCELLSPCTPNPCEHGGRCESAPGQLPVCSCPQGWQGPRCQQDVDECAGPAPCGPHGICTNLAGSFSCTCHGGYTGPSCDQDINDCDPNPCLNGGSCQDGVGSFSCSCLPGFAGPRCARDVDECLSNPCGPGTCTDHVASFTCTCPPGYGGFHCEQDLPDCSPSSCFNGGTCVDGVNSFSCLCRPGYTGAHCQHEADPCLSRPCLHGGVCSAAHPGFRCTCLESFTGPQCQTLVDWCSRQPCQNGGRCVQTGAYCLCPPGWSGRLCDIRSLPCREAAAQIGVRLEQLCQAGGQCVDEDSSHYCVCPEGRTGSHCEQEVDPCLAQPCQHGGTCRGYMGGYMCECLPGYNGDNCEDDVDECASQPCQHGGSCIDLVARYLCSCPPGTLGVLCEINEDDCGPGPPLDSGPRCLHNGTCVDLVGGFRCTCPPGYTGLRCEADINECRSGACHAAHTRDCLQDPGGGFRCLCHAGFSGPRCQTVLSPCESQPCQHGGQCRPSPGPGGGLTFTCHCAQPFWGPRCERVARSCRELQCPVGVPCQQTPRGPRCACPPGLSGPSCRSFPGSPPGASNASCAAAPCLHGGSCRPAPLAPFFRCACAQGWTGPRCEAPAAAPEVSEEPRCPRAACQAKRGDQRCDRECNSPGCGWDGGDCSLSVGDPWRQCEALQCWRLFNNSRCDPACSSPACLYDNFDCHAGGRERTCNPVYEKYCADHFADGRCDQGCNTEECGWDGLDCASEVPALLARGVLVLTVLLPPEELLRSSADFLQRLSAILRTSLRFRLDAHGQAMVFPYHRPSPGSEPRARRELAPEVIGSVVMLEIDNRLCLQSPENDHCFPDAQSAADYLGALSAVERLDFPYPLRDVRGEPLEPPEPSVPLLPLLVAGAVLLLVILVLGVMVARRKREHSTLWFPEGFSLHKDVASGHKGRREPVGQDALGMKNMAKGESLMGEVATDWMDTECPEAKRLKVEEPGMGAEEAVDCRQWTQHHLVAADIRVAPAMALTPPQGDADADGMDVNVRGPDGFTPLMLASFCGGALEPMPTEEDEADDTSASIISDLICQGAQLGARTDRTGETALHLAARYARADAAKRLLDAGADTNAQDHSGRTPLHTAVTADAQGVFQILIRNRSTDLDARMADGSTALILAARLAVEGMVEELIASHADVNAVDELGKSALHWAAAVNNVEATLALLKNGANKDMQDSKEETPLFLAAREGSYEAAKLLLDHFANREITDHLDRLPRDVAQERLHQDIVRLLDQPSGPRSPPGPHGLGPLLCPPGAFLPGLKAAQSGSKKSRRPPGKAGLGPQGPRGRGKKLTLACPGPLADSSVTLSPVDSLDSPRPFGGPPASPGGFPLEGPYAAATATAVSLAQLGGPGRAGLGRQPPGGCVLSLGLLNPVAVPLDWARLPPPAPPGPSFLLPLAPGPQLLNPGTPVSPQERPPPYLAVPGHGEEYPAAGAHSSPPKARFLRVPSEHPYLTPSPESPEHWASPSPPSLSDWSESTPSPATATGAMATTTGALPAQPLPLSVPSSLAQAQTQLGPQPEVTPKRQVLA
Experiment [20] can be described thus: small-molecule microarray binders of probe aEGFR, primary screen, biochemical, biotinylated probe, 635/667 nm fluorescence (AID 1097).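 Note: probe is a biotinylated anti-EGFR antibody binding compounds printed on slides; score combines fluorescence near 667 nm and signal to noise of each spot.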 The settings on record: higher = more signal.

Active and inactive are the calls of the source.

Sequence of Torsin-1A-interacting protein 2 (Homo sapiens) (Q8NFQ8 whole entry, looked up): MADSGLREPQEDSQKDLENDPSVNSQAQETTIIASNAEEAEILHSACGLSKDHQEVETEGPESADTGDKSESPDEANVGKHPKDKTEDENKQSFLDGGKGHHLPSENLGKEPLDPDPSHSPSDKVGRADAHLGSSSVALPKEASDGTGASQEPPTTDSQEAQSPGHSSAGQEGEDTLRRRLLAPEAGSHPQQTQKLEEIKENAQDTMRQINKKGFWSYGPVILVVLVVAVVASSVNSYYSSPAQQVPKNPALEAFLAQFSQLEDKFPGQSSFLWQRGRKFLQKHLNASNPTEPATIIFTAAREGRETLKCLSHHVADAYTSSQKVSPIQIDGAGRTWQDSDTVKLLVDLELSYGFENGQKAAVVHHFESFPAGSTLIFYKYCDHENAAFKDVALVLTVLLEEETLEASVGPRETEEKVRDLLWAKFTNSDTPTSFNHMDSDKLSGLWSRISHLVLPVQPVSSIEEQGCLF

Turning to `COCCOC(=O)N1C(=O)[C@@]2(c3cc(C#CCC(C(=O)OC)C(=O)OC)ccc31)[C@H](c1ccc(OCCO)cc1)N1[C@H](c3ccccc3)[C@H](c3ccccc3)OC(=O)[C@H]1[C@@H]2C(=O)NC[C@H](O)c1ccccc1`, the composite z-score in experiment [1] was -1.25; in experiment [2], 0.501; in experiment [3], -0.0272; in experiment [4] it was 1.15; in [5] it was 1.45; in experiment [6], 0.824. Also, the composite z-score in experiment [7] is 1.28; in experiment [9] it was -0.158; in experiment [10], -0.521; in experiment [11] it was 1.53; in experiment [15] it was 3.51; in [17], -0.426. In addition, the composite z-score in experiment [18] is 1.46; in experiment [19], 1.08; in [20] it was -0.0389. Also, the z-score was -0.89 (inactive) in experiment [8]; 2.11 (inactive) in experiment [12]; 1.7 (inactive) in experiment [13]; 7.38 (inactive) in experiment [14]; 0.0053 (inactive) in [16].
As to `O[C@@H](Cc1ccccc1)[C@@H](/C=C/c1ccccc1)NCc1ccccc1Br`, the composite z-score is 0.686 in experiment [1]; -1.36 in experiment [2]; -0.176 in experiment [3]; -1.09 in [4]; -1.31 in experiment [5]; -0.803 in experiment [6]. The composite z-score was -0.639 in experiment [7]; -0.579 in experiment [9]; -0.475 in [10]; -0.995 in [11]; -0.557 in experiment [15]; 0.0372 in [17]. In addition, the composite z-score in experiment [18] was -1.34; in experiment [19], -0.707; in [20] it was -0.348. For the same molecule, the z-score in experiment [8] is -0.926 (inactive); in experiment [12], 0.0419 (inactive); in experiment [13], -11.4 (active); in [14] it was -1.54 (inactive); in [16], 0.908 (inactive).
On to `O=C1O[C@@H](c2ccccc2)[C@@H](c2ccccc2)N2[C@@H](c3ccccc3OCCO)[C@]3(C(=O)Nc4ccc(C#CC5(O)CCCCCC5)cc43)[C@@H](C(=O)NC[C@H](O)c3ccccc3)[C@H]12`, for which the composite z-score is 1.99 in experiment [1]; 0.142 in [2]; 0.0924 in experiment [3]; 1.03 in experiment [4]; 0.81 in experiment [5]; 1.75 in [6]. Moreover, the composite z-score in [7] came to 1.24; in experiment [9] it was 1.74; in experiment [10], 0.0145; in experiment [11], 1.55; in [15], 3.08; in experiment [17], 0.161. The composite z-score in experiment [18] came out at 1.69; in [19] it was 1.05; in experiment [20] it was 0.146. The z-score was -1.2 (inactive) in [8]; 1.77 (inactive) in [12]; 1.16 (inactive) in experiment [13]; 4.86 (inactive) in [14]; -0.371 (inactive) in [16].
`C[N+](C)(C)CCCCNC(=O)[C@H]1C[C@H]2C(=O)N3CCC[C@H]3C(=O)N2[C@H]1c1ccc(O)cc1`: the composite z-score was -0.32 in experiment [1]; 0.799 in experiment [2]; -0.12 in [3]; 1.15 in experiment [4]; 0.534 in experiment [5]; -0.0852 in experiment [6]. For the same molecule, the composite z-score in [7] is 1.34; in experiment [9] it was 0.446; in experiment [10], 0.176; in experiment [11] it was 1.54; in experiment [15] it was 2.14; in experiment [17] it was -0.101. Besides, the figures for the composite z-score in [18], in [19] and in [20] were 1.85, 1.04 and 0.124, respectively. Further, the z-score in experiment [8] was 1.42 (inactive); in [12], 0.0531 (inactive); in experiment [13], 0.0211 (inactive); in experiment [14] it was -1.41 (inactive); in experiment [16], -0.0773 (inactive).
Regarding `COCCOC(=O)N1C(=O)[C@@]2(c3cc(C#CC4=CCCCC4)ccc31)[C@H](C(=O)N1CCN(c3ncccn3)CC1)[C@H]1C(=O)O[C@H](c3ccccc3)[C@H](c3ccccc3)N1[C@@H]2c1ccc(OCCO)cc1`, the composite z-score in [1] is 0.121; in [2] it was 0.181; in experiment [3], 0.0533; in experiment [4], 0.723; in experiment [5] it was 1.42; in experiment [6], -0.289. For the same molecule, the composite z-score in experiment [7] is 1.17; in experiment [9], 0.824; in experiment [10], 0.109; in [11], 1.55; in experiment [15] it was 2.02; in experiment [17], 0.415. For the same molecule, the results for the composite z-score in [18], in [19] and in [20] were 0.554, 1.14 and 0.145, respectively. Further, the z-score in experiment [8] is 0.384 (inactive); in experiment [12], 1.48 (inactive); in experiment [13], 0.442 (inactive); in experiment [14], 3.23 (inactive); in experiment [16], 0.0301 (inactive).
